# Measurements from PubChem BioAssay (NCATS).
# Results filed as inconclusive are left out. The source made the active and inactive calls. Unless noted, calls follow the shape of the dose curve; as a rule, active = well fitted curve in the direction sought with a large enough effect; inconclusive = small, poorly fitted or top-dose-only effect, or another doubt; inactive = no such curve, though single readings can be large; an effect the other way counts as inactive or inconclusive.
# Legend:
# [1] = Quantitative High-Throughput drug screen in 47 multiple myeloma cell lines against the NCATS MIPE library collection: RPMI8226_ATCC cell viability assay (AID 1919871); also: nearly all actives have a fitted effect of over 30% in size; also: potency is read from the fitted curve at half-maximal effect
# Procedure, shortened: (§1)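 Viability after 48 h drug exposure was measured as ATP-dependent luminescence. Cells, 500 per well, sat at 37 °C under 5% CO2; DMSO wells set 100%, media-only wells 0%.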
# [2] = Quantitative High-Throughput drug screen in 47 multiple myeloma cell lines against the NCATS MIPE library collection: OPM2_DSMZ cell viability assay (AID 1919872); also: nearly all actives have a fitted effect of over 30% in size; also: potency is read from the fitted curve at half-maximal effect
# Procedure, shortened: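 Myeloma cells (500 per well) were exposed to MIPE 4.0 compounds by pin transfer and incubated 48 hours at 37C, 5% CO2. Viability was read as ATP by CellTiter-Glo luminescence, normalised to DMSO (100%) and media-only (0%) wells.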
# [3] = Quantitative High-Throughput drug screen in 47 multiple myeloma cell lines against the NCATS MIPE library collection: KMS11_JCRBsus cell viability assay (AID 1919873); also: nearly all actives have a fitted effect of over 50% in size; also: potency is read from the fitted curve at half-maximal effect
# Procedure, shortened: as §1
# [4] = Quantitative High-Throughput drug screen in 47 multiple myeloma cell lines against the NCATS MIPE library collection: KMS28BM_JCRB cell viability assay (AID 1919874); also: nearly all actives have a fitted effect of over 35% in size; also: potency is read from the fitted curve at half-maximal effect
# Procedure, shortened: as §1
# [5] = qHTS for identification of novel therapeutic agents for treatment of microphthalmiaassociated transcription factor (MiT) renal cell carcinoma (RCC) (AID 1963991; calls by dose curve; also: potency is read from the fitted curve at half-maximal effect); details: CellTiter-Glo, 48 h; for z-score: stronger effect = lower value
# Procedure, shortened: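 Curves over 11 concentrations were fitted to CellTiter-Glo luminescence, scaled between empty wells (0%) and DMSO (100%) viability. Cells were UOK109, UOK124 and UOK145 TFE3-fusion RCC lines at 500/well, exposed 48 hours at 37 C.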
# [6] = qHTS drug screen for cell cycle checkpoint inhibitors in PARPi-resistant BRCA-mutant ovarian cancer cell lines. (AID 1963452; calls by dose curve); details: PEO1/OlaR viability, CellTiter-Glo luminescence, 96 h, stronger effect = lower value
# Procedure, shortened: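 PEO1, PEO4 and PEO1/OlaR ovarian cancer cells, 600 per well, exposed 96 h at 37C to a dilution series. Viability read by CellTiter-Glo luminescence, normalized to DMSO and empty wells; activity summarized as Z-AUC.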
# [7] = qHTS profiling for inhibitors of Plasmodium falciparum proliferation (AID 504749);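 also: 0% = DMSO vehicle and full inhibition = artemisinin control; nearly all actives have a fitted effect of over 60% in size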; details: P. falciparum in erythrocytes, SYBR Green DNA, 72 h, at 28.7 µM (top of the series)
# Procedure, shortened: (§2)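 Readout was DNA-dye fluorescence from lysed cultures, ex 485/em 535 nm. Parasitized red cells had grown 72 h with compound; data scaled between 0.29 uM artemisinin and DMSO wells and corrected using vehicle-only plates.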
# 3D7 = assay: as above; details: P. falciparum in erythrocytes, SYBR Green DNA, 72 h; series mostly up to 28.7 µM
# Procedure, shortened: as §2
# 7G8 = assay: as above; details: P. falciparum in erythrocytes, SYBR Green DNA, 72 h; series mostly up to 28.7 µM
# Procedure, shortened: as §2
# [8] = TFE3-RCC UOK109 viability, measured here: UOK109 Z-AUC
# [9] = TFE3-RCC viability, measured here: UOK124 Z-AUC
# [10] = TFE3-RCC viability, measured here: UOK145 Z-AUC
# [11] = measured here: PEO1 parental Z-AUC
smiles,measurement,setting,value
CC[C@@H]1[C@@H](C)O[C@@](O)([C@@H](C)[C@H](O)[C@H](C)[C@H]2OC(=O)C=CC=C[C@@H](C)[C@@H]([C@@H](C)[C@@H](O)[C@H](C)[C@@]3(O)C[C@H](O[C@H]4C[C@H](O)[C@H](O)[C@H](C)O4)[C@H](CC)[C@@H](C)O3)OC(=O)C=CC=C[C@@H]2C)C[C@H]1O[C@H]1C[C@H](O)[C@H](O)[C@H](C)O1,Potency,[1],372 nM (active)
same,Potency,[2],372 nM (active)
same,Potency,[3],418 nM (active)
same,Potency,[4],372 nM (active)
same,Potency,[5]; TFE3-RCC UOK109 viability,1050 nM (active)
same,z-score,[5]; [8],-1.85
same,z-score,[5]; [9],-2.49
same,z-score,[5]; [10],-1.57
c1cc2c(cc1[C@H]1OC[C@H]3[C@H]1CO[C@H]3c1ccc3c(c1)OCO3)OCO2,Potency,[1],inactive
same,Potency,[2],inactive
same,Potency,[3],inactive
same,Potency,[4],inactive
same,z-score,[5]; [8],0.442
same,z-score,[5]; [9],0.255
same,z-score,[5]; [10],0.142
c1ccc2c(CN3CCNCC3)cccc2c1,Potency,[1],inactive
same,Potency,[2],inactive
same,Potency,[3],inactive
same,Z-AUC,[6],-0.771 (inactive)
same,Z-AUC,[6]; [11],-0.119
same,Z-AUC,[6]; measured here: PEO4 Z-AUC,-0.706
same,z-score,[5]; [8],0.545
same,z-score,[5]; [9],0.291
same,z-score,[5]; [10],0.833
COc1ccc(CC2NCCc3cc(OC)c(OC)cc32)cc1OC (stereo not given),Potency,[1],inactive
same,Potency,[2],inactive
same,Potency,[3],inactive
same,Potency,[4],inactive
same,z-score,[5]; [8],0.368
same,z-score,[5]; [9],0.055
same,z-score,[5]; [10],0.8
CC(=Cc1csc(C)n1)[C@@H]1C[C@H]2O[C@@H]2CCC[C@H](C)[C@@H](O)[C@@H](C)C(=O)C(C)(C)[C@@H](O)CC(=O)O1,Potency,[1],inactive
same,Potency,[2],inactive
same,Potency,[3],inactive
same,Potency,[4],inactive
same,z-score,[5]; [8],-3.27
same,z-score,[5]; [9],-1.59
same,z-score,[5]; [10],-2.88
CC(O)=C(C#N)C(=O)Nc1cc(Br)ccc1Br,Potency,[1],11800 nM (active)
same,Potency,[2],inactive
same,z-score,[5]; [8],0.277
same,z-score,[5]; [9],0.279
same,z-score,[5]; [10],0.63
C1=C2CCCN[C@H]2[C@@H]2C[C@H]1[C@@H]1CCCCN1C2,Potency,[1],inactive
same,Potency,[2],inactive
same,Potency,[3],inactive
same,Potency,[4],inactive
same,z-score,[5]; [8],-0.0816
same,z-score,[5]; [9],0.828
same,z-score,[5]; [10],0.304
COc1ccc2c(c1)[C@]13CCCCC1C(C2)N(C)CC3 (stereo not given in full),Potency,[1],inactive
same,Potency,[2],inactive
same,Potency,[3],inactive
same,z-score,[5]; [8],-0.129
same,z-score,[5]; [9],0.851
same,z-score,[5]; [10],0.444
CC(C)[C@]12O[C@@H]1[C@@H]1O[C@]13[C@]1(O[C@H]1C[C@@H]1C4=C(CC[C@@]13C)C(=O)OC4)[C@H]2O,Potency,[1],inactive
same,Potency,[2],inactive
same,Potency,[3],inactive
same,Potency,[4],inactive
same,z-score,[5]; [8],-3.4
same,z-score,[5]; [9],-3.26
same,z-score,[5]; [10],-3.53
COC(=O)[C@@H](N)CCCN=C(N)N[N+](=O)[O-],Potency,[1],inactive
same,Potency,[2],inactive
same,Potency,[3],inactive
same,Potency,[4],inactive
same,Z-AUC,[6],-0.673 (inactive)
same,Z-AUC,[6]; [11],-0.429
same,Z-AUC,[6]; measured here: PEO4 Z-AUC,-0.589
same,z-score,[5]; [8],0.59
same,z-score,[5]; [9],0.788
same,z-score,[5]; [10],2.13
same,"activity, negative = inhibition",[7]; parasite line A,8.8% (inactive)
same,"activity, negative = inhibition",[7]; parasite line B,10.5% (inactive)
same,Potency,3D7,inactive
same,Potency,7G8,inactive
CCOC(=O)c1cncn1[C@H](C)c1ccccc1,Potency,[1],inactive
same,Potency,[2],inactive
same,Potency,[4],inactive
same,z-score,[5]; [8],1.85
same,z-score,[5]; [9],0.442
same,z-score,[5]; [10],0.512
CN(C)NC(=O)CCC(=O)O,Potency,[1],inactive
same,Potency,[2],inactive
same,Potency,[3],inactive
same,Z-AUC,[6],1.04 (inactive)
same,Z-AUC,[6]; [11],0.492
same,Z-AUC,[6]; measured here: PEO4 Z-AUC,0.93
same,z-score,[5]; [8],0.632
same,z-score,[5]; [9],0.666
same,z-score,[5]; [10],-0.178
C[C@@H]1O[C@@H](O[C@@H]2C=C3CC[C@@H]4[C@@H](CC[C@]5(C)[C@H](c6ccc(=O)oc6)CC[C@@]45O)[C@@]3(C)CC2)[C@H](O)[C@H](O)[C@H]1O,Potency,[1],23.5 nM (active)
same,Potency,[2],9.3 nM (active)
same,Potency,[3],52.6 nM (active)
same,Potency,[4],8.3 nM (active)
same,Potency,[5]; TFE3-RCC UOK109 viability,20.9 nM (active)
same,z-score,[5]; [8],-3.96
same,z-score,[5]; [9],-3.13
same,z-score,[5]; [10],-3.36
O=C(N[C@H]1CN2CCC1CC2)c1ccc(Cl)cc1,Potency,[1],inactive
same,Potency,[2],inactive
same,Potency,[4],inactive
same,Z-AUC,[6],-0.714 (inactive)
same,Z-AUC,[6]; [11],0.355
same,Z-AUC,[6]; measured here: PEO4 Z-AUC,-0.659
CCCC[N+]1(C)[C@H]2CC(OC(=O)[C@H](CO)c3ccccc3)C[C@H]1[C@H]1O[C@H]12 (stereo not given in full),Potency,[1],inactive
same,Potency,[2],inactive
same,Potency,[4],inactive
same,Z-AUC,[6],1.48 (inactive)
same,Z-AUC,[6]; [11],1.34
same,Z-AUC,[6]; measured here: PEO4 Z-AUC,1.36
same,z-score,[5]; [8],0.529
same,z-score,[5]; [9],0.336
same,z-score,[5]; [10],0.453
O=C1C=CC[C@@H]2[C@H]3CCCN4CCC[C@@H](CN12)[C@@H]34,Potency,[2],inactive
same,Potency,[3],inactive
same,Z-AUC,[6],0.0265 (inactive)
same,Z-AUC,[6]; [11],1.52
same,Z-AUC,[6]; measured here: PEO4 Z-AUC,0.946
CC=C(C)C(=O)N[C@@H](c1ccccc1)[C@@H](O)C(=O)O[C@H]1C[C@@]2(O)[C@@H](OC(=O)c3ccccc3)[C@@H]3[C@]4(OC(C)=O)CO[C@@H]4C[C@H](O)[C@@]3(C)C(=O)[C@H](OC(C)=O)C(=C1C)C2(C)C,Potency,[1],inactive
same,Potency,[3],inactive
O=C1CCC[C@@H]2[C@H]3CCCN4CCC[C@@H](CN12)[C@@H]34,Potency,[2],inactive
same,Potency,[3],inactive
same,Potency,[4],inactive
